Laboratory results published in paper PMC12136788.
In all, about 24,000 sequences were measured (“enrichment r”: median about 0.99, highest 2% from about 3.7 on). The list is a sample of the results.

T1: UNK ZnF1-3 (human, UniProt Q9C0B0 31-174)
T1 sequence: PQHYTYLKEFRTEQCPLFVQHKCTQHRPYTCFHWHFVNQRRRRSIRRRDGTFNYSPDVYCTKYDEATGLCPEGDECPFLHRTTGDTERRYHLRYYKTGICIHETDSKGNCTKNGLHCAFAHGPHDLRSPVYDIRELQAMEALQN

B1: chr2:179515052:179515053:+_ENSMUSG00000000305_ENSMUST00000000314|mus_hu|mus_mus_mus_hu_False|28_58 (ssRNA)
RNA: GGGAGUUCUACAGUCCGACGAUCGCUGUCCCAUGCAGUCACCGUGAACGCCACCUGCUCGGAGGGGACCUGCAGCUCCCUAGUGGCGAAGACUGUCCCAUCUGCCCCGACUUUGAAGUCCAUGCUGUUGGUCUCAUAUUGUGUCAACAGAGGAUUGAGCAUCA
B2: chr7:135612270:135612271:-_ENSG00000105887_ENST00000393085|hu_mus|hu_hu_hu_mus_False|8_8 (ssRNA)
RNA: GGGAGUUCUACAGUCCGACGAUCGUUUUUUUCUGAGAUGUUAAAUAGUACUUCAGUGGAAAACAAAACUUAACCUUUUAUUAAUGCGUGUUGUACCAAAAGCAGACAUUUUAGCUUCAUUUAUUCACUCAAAAUAUCAUUAAGCAACAGAGGAUUGAGCAUCA
B3: chr18:56819859:56819860:+_ENSG00000166562_ENST00000588875|hu_mus|hu_hu_hu_mus_True|88_88 (ssRNA)
RNA: GGGAGUUCUACAGUCCGACGAUCAACCUUGAUUACUCUGUGAACUAUUGGAAUGUCUCUUCCUUCAACCUUAAAAACAACUAUUUCACCAGCUCUGAUGGGGUCCUCCCGGAAAUUCGUGAGGAACAGCAGAUCUCCUCUGUGCAACAGAGGAUUGAGCAUCA
B4: chr5:145543945:145543946:-_ENSG00000133706_ENST00000545646|hu_hu|hu_hu_hu_mus_True|38_58 (ssRNA)
RNA: GGGAGUUCUACAGUCCGACGAUCCUGAACGGCCAGUGGUGGGAAAUAAUCAAGCCAGUGCUCUGCUUCAGAAAACUUUACUAUCUCGUCAUCAGAGAGGCCAAGGGAUUUCAUAAUGUCCCACUGGUACUUAGAAGAUCCUGCCAACAGAGGAUUGAGCAUCA
B5: chr12:73313434:73313435:-_ENSMUSG00000021087_ENSMUST00000021497|mus_mus|motif|central (ssRNA)
RNA: GGGAGUUCUACAGUCCGACGAUCCAUAUAUCCUAAGAGUACAGGAAGAGCCUCAAAACACCUGUCUCAAAGUUUGCCUCGGAGAUUAUGGUACCAGGAAAGGGAAACAAUCAAUUUGCAGUAACGAGGAAGGAGAGAGCUGUUCAACAGAGGAUUGAGCAUCA
B6: 87970796_87970916_7552_CDS_ENSG00000188994_ENST00000369577|human|control|control (ssRNA)
RNA: GGGAGUUCUACAGUCCGACGAUCUUCUGACUGGCAGAGGUUAUCUUCCUGAAAAUCAUUACUUACAUUUGAAGAAGUAUUAGCUUGGGUCUCUACACUUGUGCUAUCUUCAUUUAUUAAUUUUGUAAUAAACAAUUCUGUUAGCAACAGAGGAUUGAGCAUCA
B7: chr15:93570553:93570554:+_ENSG00000173575_ENST00000394196|hu_hu|motif|central (ssRNA)
RNA: GGGAGUUCUACAGUCCGACGAUCUCUAAGGCCAUAGUGUAUCAUGUCAACCCUUGUUCACGUGCAGGUUUUAGGUGAUGCGGACUCCCUCUUUCUCAACCUGUUAUUUCUACCAACAAUGAAAUCUUUCAAAGCCAGACUCCACAACAGAGGAUUGAGCAUCA
B8: 135292008_135298915_3170_CDS_ENSG00000155561_ENST00000285968|human|control|control (ssRNA)
RNA: GGGAGUUCUACAGUCCGACGAUCAUAUAUGACCUGGUAACAUAGCUCAGCCAGCUGAGGAGAUUCUCGCACCGCCACUGGGCCUGUUCUCCCUUCCGUUCCUUUCUCCAAGAUGUUUAGAAUGGCGUGAAGGCAUGUCCGAGGCAACAGAGGAUUGAGCAUCA
B9: chr1:66463027:66463028:+_ENSMUSG00000015222_ENSMUST00000114013|mus_hu|motif|central (ssRNA)
RNA: GGGAGUUCUACAGUCCGACGAUCUUUUCUUUCAGGAGUGGAAAUUCUGCCUCUCCCGGUUUUAAAAGGCUUUUCUUUUCGGUGUUUCUCAAGAGAUGAUCUCCGAGCUUCCUUUUCAGCUUUCUCCUCUUUAGGAAUAGUUUCCAACAGAGGAUUGAGCAUCA
B10: 18138343_18138463_2469_3pUTR_ENSMUSG00000026740_ENSMUST00000166495|mouse|control|control (ssRNA)
RNA: GGGAGUUCUACAGUCCGACGAUCUUAGAUCCAUGUAUUCAUGUGCAUGUGUCUAUGUGGGCUCGGAUGUGUGUGCUGUACCACAAUAUGAAUGCAGAGGUCAGAGGACAGCUCCUGUGAACAUGUGCUUGCUGGAGAGUGAGUCAACAGAGGAUUGAGCAUCA
B11: chr17:88379672:88379673:+_ENSMUSG00000005370_ENSMUST00000005503|mus_mus|motif|central (ssRNA)
RNA: GGGAGUUCUACAGUCCGACGAUCUCCCUUUUGGGCUUCCUUUGACUUUGAACCUGUAUAUGGCUUUAACAUCCUUUUGCGGACCCAGCCCCUUGUUGGGCUGUCAUCAAAGAACUGUACAUGAACACGGACAGAUUUCCCUUUCAACAGAGGAUUGAGCAUCA
B12: chr2:48026839:48026840:+_ENSG00000116062_ENST00000540021|hu_hu|hu_hu_hu_mus_False|48_78 (ssRNA)
RNA: GGGAGUUCUACAGUCCGACGAUCAUAGUGAGCCACUAGCGUCCUAAAUCUGGAACAAUGGCGAUCAUCCGAAAACUGGCCGAUGAAAAACUUUCCCAGUGAAGUGUCCACAAAGCAAACACCAUACACACGAGUGUGACCAGACAACAGAGGAUUGAGCAUCA
B13: chr1:55207850:55207851:+_ENSMUSG00000025979_ENSMUST00000162364|mus_hu|FALSE|FALSE (ssRNA)
RNA: GGGAGUUCUACAGUCCGACGAUCCCGAUGAUGAAAAUAAGCAUGUGAAAAUAUUCUGUAAAUCCUACGGCAUACUGAUCCUAGUUUCGCUACAGAUGAUUCCUUUAUGCUAACCCUGCUGGGAAAAUAUUUAUUGCUAUUCAGCAACAGAGGAUUGAGCAUCA
B14: chr1:213302989:213302990:+_ENSG00000136643_ENST00000366960|hu_hu|motif|central (ssRNA)
RNA: GGGAGUUCUACAGUCCGACGAUCAGAAGCAACAGCCCCUAGUGCUGAAGAAUCCGAAGAAAGAUUGAGACCAAAAGUUCGGAUGGGAGAAUUUUGAUUGGAAGCCAUUCCAUCAUCUAACUCAGCAAGAGAAUCCACAUCAACCAACAGAGGAUUGAGCAUCA

target: T1, UNK ZnF1-3; assay: nsRBNS (natural sequence RNA bind-n-seq); RBNS binding buffer (assumed for nsRBNS): 25 mM Tris pH 7.5, 150 mM KCl, 3 mM MgCl2, 0.01% Triton X-100, 500 ug/ml BSA, 20 U/ml SUPERase-In, 4 C; UNK is unkempt and MSI1 is Musashi-1; names of the RNAs are library labels; protein concentration not given here; high values mean tight binding

Binder	binding signal
B1	0.737 enrichment R
B2	0.523 enrichment R
B3	0.697 enrichment R
B4	1.07 enrichment R
B5	2.3 enrichment R
B6	0.862 enrichment R
B7	0.941 enrichment R
B8	1.11 enrichment R
B9	0.426 enrichment R
B10	1.27 enrichment R
B11	0.538 enrichment R
B12	1.26 enrichment R
B13	1.13 enrichment R
B14	2.3 enrichment R
